# Source: PMC4336329 (PLoS ONE, 2015)
# The campaign covered roughly 310,000 compounds. About 14,000 (4.5%) showed an effect of 50% or more. Effects have a minus sign here. What follows is part of a selection rich in strong results, with near analogues and random picks from the rest.
# Biological target: human ether-à-go-go-related gene (hERG) potassium channel (human, UniProt Q12809)
# Assay: primary screen, population patch clamp on CHO cells stably expressing hERG; higher = less effect of the substance
# 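Further: peak tail current of the secondary pulse compared with the same well before compound.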
# Sequence of human ether-à-go-go-related gene (hERG) potassium channel (Q12809 whole entry, looked up): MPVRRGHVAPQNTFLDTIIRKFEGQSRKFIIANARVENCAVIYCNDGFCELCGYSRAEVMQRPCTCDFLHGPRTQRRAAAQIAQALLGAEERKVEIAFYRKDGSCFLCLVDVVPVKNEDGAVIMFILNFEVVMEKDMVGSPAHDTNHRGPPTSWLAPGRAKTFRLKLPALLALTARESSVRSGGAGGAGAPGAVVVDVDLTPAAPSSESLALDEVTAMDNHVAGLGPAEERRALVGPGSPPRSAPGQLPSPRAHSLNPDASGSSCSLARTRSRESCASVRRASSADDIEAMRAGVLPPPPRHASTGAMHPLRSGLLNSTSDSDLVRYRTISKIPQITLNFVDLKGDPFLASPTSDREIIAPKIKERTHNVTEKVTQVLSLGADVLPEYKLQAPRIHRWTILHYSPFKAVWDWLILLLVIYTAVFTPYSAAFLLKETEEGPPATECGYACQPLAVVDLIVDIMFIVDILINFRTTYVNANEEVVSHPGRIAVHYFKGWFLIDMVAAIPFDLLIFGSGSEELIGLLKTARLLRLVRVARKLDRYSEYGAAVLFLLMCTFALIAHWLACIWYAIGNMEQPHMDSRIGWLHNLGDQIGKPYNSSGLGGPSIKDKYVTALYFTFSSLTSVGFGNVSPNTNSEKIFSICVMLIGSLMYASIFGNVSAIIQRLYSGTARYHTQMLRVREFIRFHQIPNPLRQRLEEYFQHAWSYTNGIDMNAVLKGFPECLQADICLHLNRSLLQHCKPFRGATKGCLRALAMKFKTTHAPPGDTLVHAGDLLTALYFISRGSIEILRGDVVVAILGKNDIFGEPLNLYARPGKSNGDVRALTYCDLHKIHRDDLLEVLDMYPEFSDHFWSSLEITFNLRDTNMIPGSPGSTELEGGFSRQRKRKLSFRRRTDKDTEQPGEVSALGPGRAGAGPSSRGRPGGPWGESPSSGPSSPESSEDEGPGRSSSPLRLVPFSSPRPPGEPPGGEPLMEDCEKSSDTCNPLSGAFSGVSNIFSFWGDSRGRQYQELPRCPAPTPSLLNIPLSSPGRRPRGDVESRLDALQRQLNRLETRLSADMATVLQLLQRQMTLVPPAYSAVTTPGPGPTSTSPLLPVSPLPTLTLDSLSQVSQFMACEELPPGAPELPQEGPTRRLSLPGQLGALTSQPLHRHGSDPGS
row,SMILES,"hERG current change (%, negative = inhibition) at 10uM"
1,COCCCNC(=O)c1cn(Cc2c(F)cccc2Cl)nn1,-3.65%
2,O=C(c1ccc(S(=O)(=O)N2CCOCC2)cc1)N1CCN(c2ccccn2)CC1,4.62%
3,CCOc1ccccc1N(CC(=O)NC1CCCCC1)C(=O)CCC(=O)Nc1cc(C)ccn1,3.35%
4,O=C(O)c1ccc2c(c1)S(=O)(=O)c1ccccc1C2=O,17%
5,Cc1ccc(C(=O)N/C(=C/c2ccco2)C(=O)NCCc2c[nH]c3ccccc23)cc1,-46%
6,CCOC(=O)C1CCN(C(=O)COc2ccc([N+](=O)[O-])cc2)CC1,-60.8%
7,CCCNC(=O)C1CCN(c2ccc(S(=O)(=O)N3CCOCC3)cc2Cl)CC1,6.36%
8,COc1ccc2[nH]c(CN3CCN(CC(C)C)C(CCO)C3)c(C)c2c1 (centres unmarked),5.18%
9,Cc1ccc(C2=NN(C(=O)c3cccs3)C(c3ccccc3O)C2)cc1 (centres unmarked),34%
10,COc1ccc(-c2nnc(SCC(=O)Nc3sc4c(c3C#N)CCCC4)n2-c2ccccc2)cc1,15.4%
11,C[C@H]1CCC(=O)N([C@H](CSc2ccccc2)Cc2ccccc2)CC1,-37%
12,CCOC(=O)CN1C(=O)Nc2ccc(Br)cc2C1c1ccccc1 (centres unmarked),-56.7%
13,O=C1CC[C@H](OCc2ccccc2)CCN1[C@H](CSc1ccccc1)Cc1ccccc1,-51%
14,Cc1cccn2c(=O)c3cc(C(=O)NCCN4CCOCC4)c(=N)n(CCCN4CCOCC4)c3nc12,15.2%
15,O=[N+]([O-])c1ccccc1Sc1nccn1Cc1ccccc1,-21.6%
16,CC(=O)c1cccc(NC(=O)C(C)N2CCc3ccccc3C2)c1 (centres unmarked),4.43%
17,CCOc1ccc(-n2c(SCC(=O)Nc3cc(C(=O)O)ccc3Cl)nc3ccccc3c2=O)cc1,28.8%
18,O=C(Cc1ccc([N+](=O)[O-])cc1)N1CCc2ccccc2C1,-17.7%
19,O=C(O)c1ccc(Cn2cc(Cl)cn2)cc1,18.7%
20,O=C1CC(N2CCN(C/C=C/c3ccccc3)CC2)C(=O)N1CCc1ccccc1 (centres unmarked),-58.1%
21,COc1cccc2cc(C(C)=O)oc12,15.5%
22,c1ccc2c(c1)SCc1nnc(-c3ccncc3)n1-2,-2.6%
23,CCOc1ccc(-n2cnnn2)cc1S(=O)(=O)Nc1c(C)cccc1C,-19.4%
24,CCc1ccc2[nH]c(=O)c(CN(CCCO)C(=O)NCc3ccccc3)cc2c1,-13%
25,COc1ccc(CN2CCOCCOCCOCC2)cc1,-58.3%
26,Oc1ccc(N2CCN(Cc3ccc(OCCCN4CCCCC4)cc3)CC2)cc1,5.11%
27,CCN(Cc1ccccc1)C(=O)CN1C(=O)c2ccccc2S1(=O)=O,-3.97%
28,CCN1CCN(c2nc(N)c([N+](=O)[O-])c(Nc3ccc(C)cc3)n2)CC1,-68.9%
29,Cc1cccc(/C(N)=N/OC(=O)c2ccc(Cl)cc2Cl)c1,8.46%
